Results as given in PubChem BioAssay.
Calls of active or inactive are those of the source.

Legend:
[1] = test system: XIP peptide (Xip251-270) binding; assay: small-molecule binders of XIP peptide, primary screen, biochemical, small-molecule microarray, fluorescence 635/667 nm, 0.1 µg/mL protein (AID 1182); conditions: fluorescent protein binding, 635 nm, higher = more signal, called active from +8 up or from −8 down
XIP peptide (Xip251-270) = assay: small-molecule binders of XIP peptide, primary screen, biochemical, small-molecule microarray, fluorescence 635/667 nm, 0.5 µg/mL protein (AID 1183); conditions: small-molecule microarray binding, fluorescence 635 nm; higher = more signal
[2] = Plasmodium falciparum growth inhibition, primary screen, strain 3D7, DAPI fluorescence, 100 nL (AID 1184);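 also: parasites grown inside human red blood cells in medium with human serum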; conditions: P. falciparum 3D7 growth, 3 d, higher = more signal
[3] = target: Homeobox protein Hox-A13 (Mus musculus) (UniProt Q62424); assay: inhibitors of HoxA13-DNA binding, primary screen, biochemical, fluorescence polarization, labeled oligonucleotide (AID 1185); conditions: 15 min, higher = more signal, called active from +8 up or from −8 down
Homeobox protein Hox-A13 (Mus musculus), sequence (Q62424 whole entry, looked up): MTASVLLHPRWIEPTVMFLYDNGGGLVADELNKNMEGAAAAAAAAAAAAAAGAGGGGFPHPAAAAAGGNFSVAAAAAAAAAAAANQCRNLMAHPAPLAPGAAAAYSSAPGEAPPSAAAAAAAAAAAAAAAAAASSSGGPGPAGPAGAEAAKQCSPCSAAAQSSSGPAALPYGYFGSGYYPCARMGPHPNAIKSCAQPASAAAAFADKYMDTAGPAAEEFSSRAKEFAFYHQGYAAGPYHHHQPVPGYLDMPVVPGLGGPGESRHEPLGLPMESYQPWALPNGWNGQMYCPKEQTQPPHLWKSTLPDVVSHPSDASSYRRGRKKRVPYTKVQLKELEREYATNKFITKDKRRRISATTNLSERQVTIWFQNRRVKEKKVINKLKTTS

SMILES	composite z-score [1]	composite z-score (XIP peptide (Xip251-270))	z-score [2]	z-score [3]
COc1cccc([C@H]2Oc3ccc(OC)cc3C(=NOC(C)CN3CCCc4nc(C)c(C)cc43)[C@@H]2O)c1 (stereo not given in full)	0.22 (inactive)	-0.452	-1.06	-8.09 (active)
O=C1C2=CC[C@H]3C(=O)N(Cc4ccc5c(c4)OCO5)C(=O)[C@H]3[C@H]2[C@H](O)[C@@H]2O[C@H]12	0.225 (inactive)	0.0823	1.68	-0.229 (inactive)
C[C@@H]1C=CCC(=O)OC[C@H](C)C(=O)OC[C@H]2O[C@H]1C=C[C@H]2O	0.0137 (inactive)	0.756	-0.315	-1.13 (inactive)
CC(C)=CCCC(C)=CCON=C1C[C@@H](O)[C@@H](O)[C@@H]2[C@@H]3C(=O)N(C[C@@H]4CCCO4)C(=O)[C@@H]3CC[C@@H]12	0.0561 (inactive)	0.539	1.55	0.264 (inactive)
CCOC(=O)[C@H](CC(C)C)NC(=O)CCC1CC(OC(=O)NCCc2ccc(F)cc2)CC2(CCCC(COC(=O)NCc3ccccc3)O2)O1 (stereo not given in full)	0.137 (inactive)	0.461	-2.06	-7.01 (inactive)
O=C1[C@H]2[C@H]3[C@H](O)[C@H](O)CC(=NO[C@@H]4O[C@H](CO)[C@@H](O)[C@H](O)[C@H]4O)[C@H]3CC[C@H]2C(=O)N1Cc1ccccc1	-0.175 (inactive)	0.588	-1.19	-1.28 (inactive)
CCN1C(=O)[C@H]2[C@H]3[C@H](O)[C@H](O)CC(=NOC(C)CN4CCCCc5nc(C)c(C)cc54)[C@@H]3CC[C@H]2C1=O (stereo not given in full)	0.746 (inactive)	0.196	0.0706	-1.48 (inactive)
C=CC[C@@H]1C=C[C@H](ON=C2c3cc(OC)ccc3O[C@H](c3cccc(OC)c3)[C@H]2O)[C@@H](CO)O1	0.0897 (inactive)	-0.479	0.888	-5.69 (inactive)
COc1ccc(O[C@@H]2[C@H](O)CO[C@H]2C=CC#Cc2ccccc2)cc1	-0.0908 (inactive)	0.799	-0.456	-3.09 (inactive)
COc1ccc(COC(=O)NN=C2C[C@@H](O)[C@@H](O)[C@@H]3[C@@H]4C(=O)N(Cc5ccc6c(c5)OCO6)C(=O)[C@@H]4CC[C@@H]23)cc1	0.361 (inactive)	-0.239	0.142	0.284 (inactive)
CC(=O)OC[C@H]1O[C@@H](ON=C(C)CCN2CCc3nc(-c4ccccc4)c(-c4ccccc4)cc3C2)[C@H](OC(C)=O)[C@@H](OC(C)=O)[C@@H]1OC(C)=O	0.0113 (inactive)	0.71	-1.08	-5.05 (inactive)
O=C(NN=C1C[C@@H](O)[C@@H](O)[C@@H]2[C@@H]3C(=O)N(c4ccc(F)cc4F)C(=O)[C@@H]3CC[C@@H]12)OCc1ccccc1	-0.269 (inactive)	0.159	0.823	-1.72 (inactive)
COc1ccc(OC[C@H]2Cc3c(-c4ccccc4)nc4c(c3CO2)CN(CCOc2ccccc2)CC4)cc1	1.22 (inactive)	0.71	-1.34	-2.66 (inactive)
CO[C@H]1COC(=O)CC=C[C@H](C)[C@@H](NS(=O)(=O)c2ccc(C)cc2)COC(=O)CC=C[C@@H]1C	-0.116 (inactive)	0.0878	-0.648	1.31 (inactive)
CO[C@@H]1COC(=O)CCC[C@@H](C)[C@H](OC)COC(=O)CCC[C@H]1C	-0.201 (inactive)	0.201	-0.0787	-1.03 (inactive)
COc1cccc([C@@H]2Oc3ccc(Br)cc3C(=O)[C@H]2O)c1	2.46 (inactive)	0.181	0.988	-1.54 (inactive)
COC(=O)[C@H](C)NC(=O)[C@@H](C)CO	0.316 (inactive)	0.332	-0.613	-1.61 (inactive)
COc1ccc(COC(=O)NN=C2C[C@@H](O)[C@@H](O)[C@@H]3[C@@H]4C(=O)N(c5ccc(F)cc5F)C(=O)[C@@H]4CC[C@@H]23)cc1	-0.413 (inactive)	-0.0386	-0.351	-3.33 (inactive)
O=C(NN=C1C[C@@H](O)[C@@H](O)[C@@H]2[C@@H]3C(=O)N(c4cccc(Oc5ccccc5)c4)C(=O)[C@@H]3CC[C@H]12)OCc1ccccc1	-0.132 (inactive)	0.0323	-1.43	-3.8 (inactive)
CC(C)(C)N1C(=O)[C@H]2[C@H]3[C@H](O)[C@H](O)CC(=NOCc4ccccc4)[C@@H]3CC[C@H]2C1=O	0.691 (inactive)	0.779	0.281	1.12 (inactive)
CC1(C)OCC(C(O)C2=CCCCC2=O)CO1 (stereo not given)	0.563 (inactive)	0.446	-0.831	-2.61 (inactive)
O=C1[C@H]2[C@H]3[C@H](O)[C@H](O)CC(=NOC[C@@H](O)COCc4ccco4)[C@H]3CC[C@H]2C(=O)N1C1CCCCC1	-0.26 (inactive)	-0.37	-1.24	-0.271 (inactive)
CO[C@@H]1COC(=O)CCC[C@@H](C)[C@H](OC)COC(=O)[C@H](Cc2ccccc2)NC(=O)CC=C[C@H]1C	0.0232 (inactive)	-0.282	-1.34	-3.5 (inactive)

SMILES	composite z-score [1]	composite z-score (XIP peptide (Xip251-270))	z-score [2]	z-score [3]
C[C@@H](c1ccccc1)N1C(=O)[C@H]2[C@H]3[C@H](O)[C@H](O)CC(=NOC[C@@H](O)COCc4ccco4)[C@@H]3CC[C@H]2C1=O	-0.201 (inactive)	-0.287	-0.842	-1.25 (inactive)
CCOC(=O)CCN1C(=O)[C@H]2[C@H]3[C@H](O)[C@H](O)CC(=NOC[C@@H](O)COCc4ccco4)[C@@H]3CC[C@H]2C1=O	-0.159 (inactive)	0.807	1.93	-0.692 (inactive)
CC(C)CON=C1[C@H]2CCn3c(=O)n(-c4ccccc4)c(=O)n3[C@H]2[C@H](O)[C@@H]2O[C@H]12	0.142 (inactive)	0.263	-1.94	-0.738 (inactive)
COC(=O)[C@@H]1CCCN1C(=O)[C@@H](C)CO	0.446 (inactive)	0.0063	-1.35	1.64 (inactive)
CCOC(=O)NN=C1C[C@@H](O)[C@@H](O)[C@@H]2[C@@H]3C(=O)N(C4CCCCC4)C(=O)[C@@H]3CC[C@@H]12	0.311 (inactive)	0.101	1.51	-0.86 (inactive)
C[C@H]1CC[C@@H](C(=O)O)N[C@@H]1c1ccc(C#CCN(C)C)cc1	0.908 (inactive)	0.512	-0.0492	-1.16 (inactive)
CC(=O)OC[C@H]1O[C@H](CC=NOC[C@@H](C)[C@H](OCc2ccccc2)C(C)C)C=C[C@@H]1OC(C)=O	-0.655 (inactive)	-0.303	-0.46	-5.81 (inactive)
CCOC(=O)[C@H](CC(C)C)NC(=O)CCC1CC(OC(=O)NCc2cccc3ccccc23)CC2(CCCC(COC(=O)NCCc3ccccc3OC)O2)O1 (stereo not given in full)	1.05 (inactive)	0.623	-1.83	-3.13 (inactive)
CC(=O)OC[C@H]1O[C@H](CCON=C(C)CCN2CCc3nc(-c4ccccc4)c(-c4ccccc4)cc3C2)C=C[C@@H]1OC(C)=O	0.583 (inactive)	-0.0332	-0.697	-4.36 (inactive)
C[C@@H]1CCC2C(=O)N(Cc3ccccc3)C[C@@H](O)CN2[C@H]1c1ccc(Br)cc1 (stereo not given in full)	1 (inactive)	0.689	0.787	-3.92 (inactive)
C[C@@H]1CC[C@H]2C(=O)O[C@H](COc3ccc(C(C)(C)C)cc3)CN2[C@H]1c1ccc(Br)cc1	-0.418 (inactive)	0.769	-0.407	1.23 (inactive)
CCc1cc2c(nc1CC)CCN(CCC(C)=NOC(C)CN1CCCc3nc(C)c(C)cc31)C2 (stereo not given)	1.36 (inactive)	0.561	0.74	-9.89 (active)
CCOC(=O)[C@H](Cc1ccccc1)NC(=O)CCC1CC(OC(=O)NCc2ccc3c(c2)OCO3)CC2(CCCC(COC(=O)NCC3CCCCC3)O2)O1 (stereo not given in full)	-0.292 (inactive)	0.646	-1.96	-2.6 (inactive)
C[C@H](c1ccccc1)N1C(=O)[C@H]2[C@H]3[C@H](O)[C@H](O)CC(=O)[C@@H]3CC[C@H]2C1=O	0.0518 (inactive)	0.771	0.0307	-1.84 (inactive)
CO[C@@H]1COC(=O)CC=C[C@@H](C)[C@@H]2C=C[C@@H](O)[C@@H](COC(=O)CC=C[C@H]1C)O2	0.794 (inactive)	-0.317	0.328	-0.816 (inactive)
COC(=O)[C@@H]1CC[C@H](C)[C@@H](c2ccc(C)cc2)N1C(=O)c1ccc(C=NOC(C)CN2CCCCc3nc(C)c(C)cc32)cc1 (stereo not given in full)	-0.206 (inactive)	0.51	-1.76	-3.03 (inactive)
O=C1[C@H]2[C@H]3[C@H](O)[C@H](O)CC(=NOC[C@@H](O)COCc4ccco4)[C@@H]3CC[C@H]2C(=O)N1c1ccc(F)cc1F	-0.233 (inactive)	-0.103	-0.561	-4.05 (inactive)
COc1ccc(-c2ccc3c(n2)CCCN3CC(O)CN2CCCc3nc(C)c(C)cc32)cc1 (stereo not given)	2.32 (inactive)	0.79	0.618	-9.12 (active)
COCCNC(=O)OCC1CCCC2(CC(OC(=O)NCCc3ccc(F)cc3)CC(CCC(=O)N[C@@H](C)C(=O)OC)O2)O1 (stereo not given in full)	0.417 (inactive)	0.579	-1.82	-3.44 (inactive)
CC(C)=CCCC(C)=CCON=C1[C@H]2CCn3c(=O)n(C)c(=O)n3[C@H]2[C@H](O)[C@@H]2O[C@H]12	0.258 (inactive)	0.246	-1.55	-0.682 (inactive)
CCOC(=O)[C@H](CC(C)C)NC(=O)CCC1CC(OC(=O)NCc2cccc3ccccc23)CC2(CCCC(COC(=O)NCCN3CCOCC3)O2)O1 (stereo not given in full)	0.0634 (inactive)	0.464	-1.71	-4.01 (inactive)
CC=CC1=C(CO)[C@H](O)[C@H]2O[C@H]2[C@H]1O	-0.461 (inactive)	-0.229	0.337	-0.532 (inactive)
